Test results: the supplement of paper PMC3334620
The full ranking holds about 33,000 sequences; the median of “E-score (-0.5 to 0.5)” is about -0.056, and the highest 2% start at about 0.38. The sample holds the highest values, similar sequences and a random draw of the others, so the mix is not that of the screen.

Biological target: Stb4 (UniProt P50104)
Assay: PBM E-score (8-mer binding enrichment) (E-score (-0.5 to 0.5)); higher = stronger / more preferred TF binding
Settings: protein concentration: 200 nM; construct: GST-DNA-binding domain
Summary of the method: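 Yeast transcription factors carrying a GST tag, as full-length proteins or DNA-binding domains, were produced by PURExpress in vitro transcription/translation. About 100-200 nM protein was applied to universal all-10-mer Agilent arrays, double-stranded by primer extension on fresh or once-stripped slides. Bound protein was detected with fluorescent anti-GST, and scans were normalised with masliner. The Universal PBM Analysis Suite gave each ungapped eight-base word, pooled with its reverse complement, an E-score, a modified Wilcoxon-Mann-Whitney statistic.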

UniProt P50104, sequence (P50104 whole entry): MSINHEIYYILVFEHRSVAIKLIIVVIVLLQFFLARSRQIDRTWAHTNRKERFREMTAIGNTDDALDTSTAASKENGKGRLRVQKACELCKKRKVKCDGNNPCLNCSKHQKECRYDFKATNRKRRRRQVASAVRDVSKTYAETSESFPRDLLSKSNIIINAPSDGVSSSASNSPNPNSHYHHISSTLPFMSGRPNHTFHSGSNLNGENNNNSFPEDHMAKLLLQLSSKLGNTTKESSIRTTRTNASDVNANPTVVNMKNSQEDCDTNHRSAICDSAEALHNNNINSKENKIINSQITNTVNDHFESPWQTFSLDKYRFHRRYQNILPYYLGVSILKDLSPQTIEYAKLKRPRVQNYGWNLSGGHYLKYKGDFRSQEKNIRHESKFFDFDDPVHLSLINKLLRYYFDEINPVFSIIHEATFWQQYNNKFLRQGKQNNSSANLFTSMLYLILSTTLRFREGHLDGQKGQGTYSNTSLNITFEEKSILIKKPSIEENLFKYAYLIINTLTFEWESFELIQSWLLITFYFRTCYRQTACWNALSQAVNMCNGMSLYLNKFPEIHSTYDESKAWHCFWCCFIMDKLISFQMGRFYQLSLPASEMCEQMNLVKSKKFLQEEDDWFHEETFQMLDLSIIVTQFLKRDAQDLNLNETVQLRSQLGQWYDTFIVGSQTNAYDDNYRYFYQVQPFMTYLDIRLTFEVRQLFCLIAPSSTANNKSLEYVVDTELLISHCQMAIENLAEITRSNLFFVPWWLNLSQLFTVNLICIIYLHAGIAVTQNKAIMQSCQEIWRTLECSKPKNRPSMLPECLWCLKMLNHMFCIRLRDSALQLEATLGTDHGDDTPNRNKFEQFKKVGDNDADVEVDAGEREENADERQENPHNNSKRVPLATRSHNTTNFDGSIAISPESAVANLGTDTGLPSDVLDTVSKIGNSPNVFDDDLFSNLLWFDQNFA

Sequence	PBM E-score
CGTTCCAG	-0.0906
GTCGTCCA	-0.096
AATAGTCT	-0.236
CAGCCGAA	0.392
CCTCGGCA	0.461
CTCCCGAC	0.33
GAAGCCGC	0.193
CACCCGAG	0.448
ATTAGGCA	-0.144
ACCCCATC	-0.109
GATTCCGA	0.444
TGCGAACA	-0.144
CTGAGAGC	-0.138
AGGCTCGG	0.432
CGAGCCGA	0.399
ATCCGGAC	0.336
ATTACCAG	-0.105
ACCGAAGC	0.287
AAATCCGA	0.396
ATCATCCC	0.052
ACGCTCGG	0.42
CATATCCG	0.403
AAAAACCT	0.0896
ACCGAAAA	0.337
TCGCGGAA	0.315

Sequence	PBM E-score
CCGAAAAG	0.384
ATCTATGG	-0.184
CACACTAA	-0.194
CCCCGACG	0.277
CAGCCGAC	0.311
ACCCGAAT	0.425
AGTCAGCC	-0.161
ATCGGCGG	0.327
ACTTCCCA	-0.158
CGGAACTC	0.401
AACGGACA	0.0833
CACCCGGG	0.323
ATCCGCGA	0.247
TCTAAAAA	0.0389
AGGCTCCC	-0.0221
GGACTTCA	-0.0404
ACTTGCGC	-0.0787
CCTCGGGA	0.444
GGTTCCCA	-0.0962
ATGCAAAT	-0.115
ATCGGAGG	0.199
AGTATCCA	0.0731
AGGCGGAA	0.278
TCACGGCA	0.114
CGGCGATA	0.277

Sequence	PBM E-score
ACCGCAGG	0.0861
AAGTTCGA	0.0503
CATAACCC	0.051
CCCGGGAA	0.355
CATATCCC	0.0584
CCCGGACA	0.264
AGTCGGAC	0.176
CACTCGGA	0.422
GTAACCCA	-0.0452
TATCCAAA	-0.184
CGTGCCGC	0.0918
ACGAAAAA	-0.189
CGGTCCGA	0.449
AGCCGGCA	0.316
AACCGAAC	0.356
TCGGCAGA	0.41
CGCACCGC	-0.00306
CGTATTGA	-0.271
CGATACTC	0.065
TACTTCTA	-0.254
ATACCAGC	-0.121
ACAGTCAG	-0.0929
CAGGAAAA	-0.0586
ATTTCCGG	0.426
AGTGCCGC	0.123

Sequence	PBM E-score
CACCCAGC	0.0106
CCCGAGTA	0.383
AGCTAAAA	-0.0535
AGCCCGTC	-0.0989
AATTTCGA	-0.152
CACTTCCG	0.397
GCCTCGAA	-0.0521
GCGGATAC	0.367
CAGGGGCG	-0.182
GTTTCCAA	-0.1
CAGTCGGA	0.316
ACTCGGAC	0.327
GTGTCGGA	0.395
GAAGCCCA	-0.1
ACCCGTTA	0.269
CGATGGTC	-0.158
TGGAATAA	0.072
CAGATCCA	0.0283
AGGACTGA	-0.0328
AAGATCCG	0.41
GTCGGTAA	0.333
CCCGCAGG	0.115
TGCACTAA	-0.112
AACTTCCG	0.451
CTCGGTTA	0.44

Sequence	PBM E-score
CATCGCCA	-0.0625
CCTATATA	-0.103
AGCAACTC	-0.0301
AGCCGACC	0.293
GACCTTAA	-0.145
ACGAGTAG	-0.11
CCATCACA	-0.197
TAAATGGA	-0.104
ACACCAAT	0.00344
CACCCTCG	0.0812
GTCGGGAA	0.377
CTGCCGAA	0.411
AGGTTCGC	0.0812
CAGGATTA	0.00923
ACGCTCAT	-0.276
CTCAAGGC	0.065
GGGATACC	0.184
CCGGTAAA	0.312
ACGGCTAA	0.264
GGAAGTGA	0.245
CAATGCGG	0.0433
GCTTCCGA	0.473
ACTCGGTC	0.204
AAAGCTCA	-0.202
AGGATGTC	-0.0723

Sequence	PBM E-score
AGTCGGAA	0.451
ATACCGAC	0.167
CGGATAGA	0.454
ATGCTCGG	0.404
CAGTGTGG	-0.271
CGCTAGAA	-0.154
AACACCCC	0.0426
AATTCGGT	0.278
AGTTCCCG	0.396
CCGAGCTC	0.435
TACGAGAA	-0.113
ATATAGCA	-0.202
GGCGGAAA	0.277
CTTTCCGC	0.324
CAATAGGC	-0.0832
AATCAATA	-0.0212
ATCTATCA	-0.0983
AGGAGAAC	-0.179
GCTGGGAC	-0.117
CTCCTGGC	-0.113
AGGATAAG	-0.0142
ACTCCAAA	-0.0951
CAGCCGCG	0.151
CAATTTAA	-0.105
GCTACCCC	-0.0436

Sequence	PBM E-score
ATCCGGCC	0.394
CCCGAATA	0.397
ATCGGGAC	0.284
AATTGAAG	-0.06
AGCATTGG	-0.12
GCACGGAA	0.327
AGAGGTTC	0.0565
CACGAGGA	-0.11
AGATCCCT	-0.226
CAACCGAA	0.289
AGAGAACT	-0.114
GGTCCGAC	0.292
CTTCCCGA	0.438
CGGACAAG	0.138
CTCGGCAA	0.458
ACTTCCCG	0.354
CCGAATTA	0.363
CGGGCCGC	0.309
ACACGAGA	-0.19
TATCCGGA	0.46
TCGCCGAA	0.32
ACGAGCCA	-0.307
